The campaign covered roughly 5,500 compounds. About 2,000 (36%) were called active. Not shown: some 18% with an inconclusive outcome. The list shows a part of the results. A number with no mark means an inactive call. Rule as the data show it: active = normalized growth mostly below about 0.91 (no sharp cut-off); inconclusive = no clear call, values can overlap the other calls; inactive = mostly above about 0.92.
Test: chemical genetic growth profiling, strain panel (AID 1159580);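 also: tested at 20 µM; growth read once vehicle control cultures reached saturation at 30 °C; 1 = growth at the plate median or of vehicle wells; lower values mean less growth of the strain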
Settings: growth OD

## COc1ccc(CCN2CCC(Nc3nc4ccccc4n3Cc3ccc(F)cc3)CC2)cc1
S. cerevisiae deletion strains, locus YJR066W, strain TOR1, hits give low values
  normalized growth: 0.931
S. cerevisiae deletion strains, locus YKL009W, strain mrt4, hits give low values
  normalized growth: 0.99
S. cerevisiae deletion strains, locus YKL068W, hits give low values
  normalized growth: 0.991
S. cerevisiae deletion strains, locus YKL085W, strain MDH1 (second series), hits give low values
  normalized growth: 1.04
S. cerevisiae deletion strains, locus YKL085W, strain MDH1, hits give low values
  normalized growth: 1.04
S. cerevisiae deletion strains, locus YKL160W, strain elf1, hits give low values
  normalized growth: 0.961
S. cerevisiae deletion strains, locus YKL190W, strain CNB1, hits give low values
  normalized growth: 0.992
S. cerevisiae deletion strains, locus YKR001C, strain vps1, hits give low values
  normalized growth: 0.999
S. cerevisiae deletion strains, locus YKR026C, strain gcn3, hits give low values
  normalized growth: 0.945
S. cerevisiae deletion strains, locus YKR091W, strain srl3, hits give low values
  normalized growth: 0.987
S. cerevisiae deletion strains, locus YLL001W, strain dnm1, hits give low values
  normalized growth: 0.954
S. cerevisiae deletion strains, locus YLL026W, hits give low values
  normalized growth: 0.974
S. cerevisiae deletion strains, locus YLL041C, strain sdh2, hits give low values
  normalized growth: 0.969
S. cerevisiae deletion strains, locus YLR027C, strain aat2, hits give low values
  normalized growth: 0.978
S. cerevisiae deletion strains, locus YLR039C, strain RIC1, hits give low values
  normalized growth: 1.19
S. cerevisiae deletion strains, locus YLR058C, strain SHM2, hits give low values
  normalized growth: 0.974
S. cerevisiae deletion strains, locus YLR102C, strain apc9, hits give low values
  normalized growth: 0.991
S. cerevisiae deletion strains, locus YLR113W, strain HOG1, hits give low values
  normalized growth: 0.976
S. cerevisiae deletion strains, locus YLR221C, strain rsa3, hits give low values
  normalized growth: 0.951
S. cerevisiae deletion strains, locus YLR258W, strain gsy2, hits give low values
  normalized growth: 0.962
S. cerevisiae deletion strains, locus YLR262C, strain YPT6 (second series), hits give low values
  normalized growth: 1.05
S. cerevisiae deletion strains, locus YLR262C, strain YPT6, hits give low values
  normalized growth: 1.21
S. cerevisiae deletion strains, locus YLR268W, strain sec22, hits give low values
  normalized growth: 0.969
S. cerevisiae deletion strains, locus YLR320W, strain mms22, hits give low values
  normalized growth: 0.85 (active)
S. cerevisiae deletion strains, locus YLR330W, strain CHS5, hits give low values
  normalized growth: 0.995
S. cerevisiae deletion strains, locus YLR342W, strain FKS1 (second series), hits give low values
  normalized growth: 0.945
S. cerevisiae deletion strains, locus YLR342W, strain FKS1, hits give low values
  normalized growth: 0.969
S. cerevisiae deletion strains, locus YLR357W, strain rsc2, hits give low values
  normalized growth: 0.986
S. cerevisiae deletion strains, locus YLR370C, strain arc18, hits give low values
  normalized growth: 0.892 (active)
S. cerevisiae deletion strains, locus YLR371W, strain rom2, hits give low values
  normalized growth: 0.986
S. cerevisiae deletion strains, locus YLR384C, strain iki3, hits give low values
  normalized growth: 1
S. cerevisiae deletion strains, locus YLR418C, strain cdc73, hits give low values
  normalized growth: 0.943
S. cerevisiae deletion strains, locus YML016C, strain PPZ1, hits give low values
  normalized growth: 0.979
S. cerevisiae deletion strains, locus YML032C, strain rad52, hits give low values
  normalized growth: 0.955
S. cerevisiae deletion strains, locus YML120C, strain ndi1, hits give low values
  normalized growth: 0.978
S. cerevisiae deletion strains, locus YML124C, strain tub3, hits give low values
  normalized growth: 0.991
S. cerevisiae deletion strains, locus YMR058W, strain fet3, hits give low values
  normalized growth: 0.865 (active)
S. cerevisiae deletion strains, locus YMR078C, strain ctf18, hits give low values
  normalized growth: 0.987
S. cerevisiae deletion strains, locus YMR125W, strain sto1, hits give low values
  normalized growth: 0.964
S. cerevisiae deletion strains, locus YMR129W, hits give low values
  normalized growth: 0.995
S. cerevisiae deletion strains, locus YMR205C, strain PFK2, hits give low values
  normalized growth: 0.908
S. cerevisiae deletion strains, locus YMR223W, strain ubp8, hits give low values
  normalized growth: 0.988
S. cerevisiae deletion strains, locus YMR231W, strain pep5, hits give low values
  normalized growth: 0.997
S. cerevisiae deletion strains, locus YMR263W, strain SAP30, hits give low values
  normalized growth: 0.997
S. cerevisiae deletion strains, locus YMR307W, strain GAS1, hits give low values
  normalized growth: 0.894
S. cerevisiae deletion strains, locus YNL067W, strain RPL9B, hits give low values
  normalized growth: 0.982
S. cerevisiae deletion strains, locus YNL071W, strain lat1, hits give low values
  normalized growth: 0.959
S. cerevisiae deletion strains, locus YNL128W, strain TEP1, hits give low values
  normalized growth: 0.984
S. cerevisiae deletion strains, locus YNL153C, strain GIM3, hits give low values
  normalized growth: 1
S. cerevisiae deletion strains, locus YNL183C, strain NPR1, hits give low values
  normalized growth: 0.946
S. cerevisiae deletion strains, locus YNL209W, strain ssb2, hits give low values
  normalized growth: 0.962
S. cerevisiae deletion strains, locus YNL233W, strain BNI4, hits give low values
  normalized growth: 0.959
S. cerevisiae deletion strains, locus YNL250W, strain rad50, hits give low values
  normalized growth: 0.988
S. cerevisiae deletion strains, locus YNL271C, strain bni1, hits give low values
  normalized growth: 0.982
S. cerevisiae deletion strains, locus YNL298W, strain CLA4, hits give low values
  normalized growth: 0.987
S. cerevisiae deletion strains, locus YNL307C, strain MCK1, hits give low values
  normalized growth: 0.969
S. cerevisiae deletion strains, locus YNL322C, strain KRE1 (second series), hits give low values
  normalized growth: 0.991
S. cerevisiae deletion strains, locus YNR049C, strain mso1, hits give low values
  normalized growth: 0.96
S. cerevisiae deletion strains, locus YNR052C, strain pop2, hits give low values
  normalized growth: 0.982
S. cerevisiae deletion strains, locus YOL006C, strain TOP1, hits give low values
  normalized growth: 0.759
S. cerevisiae deletion strains, locus YOL012C, strain htz1
  normalized growth: 0.955
S. cerevisiae deletion strains, locus YOL147C, strain pex11, hits give low values
  normalized growth: 0.99
S. cerevisiae deletion strains, locus YOR001W, strain rrp6, hits give low values
  normalized growth: 0.881 (active)
S. cerevisiae deletion strains, locus YOR061W, strain CKA2, hits give low values
  normalized growth: 0.969
S. cerevisiae deletion strains, locus YOR069W, strain VPS5, hits give low values
  normalized growth: 0.993
S. cerevisiae deletion strains, locus YOR070C, strain gyp1, hits give low values
  normalized growth: 0.944
S. cerevisiae deletion strains, locus YOR080W, strain dia2, hits give low values
  normalized growth: 1
S. cerevisiae deletion strains, locus YOR083W, strain WHI5, hits give low values
  normalized growth: 0.927
S. cerevisiae deletion strains, locus YOR106W, strain vam3, hits give low values
  normalized growth: 0.969
S. cerevisiae deletion strains, locus YOR136W, strain idh2, hits give low values
  normalized growth: 0.98
S. cerevisiae deletion strains, locus YOR144C, strain elg1, hits give low values
  normalized growth: 0.986
S. cerevisiae deletion strains, locus YOR184W, strain ser1, hits give low values
  normalized growth: 0.953
S. cerevisiae deletion strains, locus YOR231W, strain MKK1, hits give low values
  normalized growth: 0.973
S. cerevisiae deletion strains, locus YOR265W, strain rbl2, hits give low values
  normalized growth: 0.993
S. cerevisiae deletion strains, locus YOR270C, strain vph1, hits give low values
  normalized growth: 0.607 (active)
S. cerevisiae deletion strains, locus YOR290C, strain snf2, hits give low values
  normalized growth: 0.633 (active)
S. cerevisiae deletion strains, locus YOR316C, strain cot1, hits give low values
  normalized growth: 0.994
S. cerevisiae deletion strains, locus YPL051W, strain arl3, hits give low values
  normalized growth: 0.968
S. cerevisiae deletion strains, locus YPL078C, strain atp4, hits give low values
  normalized growth: 0.975
S. cerevisiae deletion strains, locus YPL106C, strain sse1, hits give low values
  normalized growth: 0.894
S. cerevisiae deletion strains, locus YPL240C, strain hsp82, hits give low values
  normalized growth: 0.986
S. cerevisiae deletion strains, locus YPL241C, strain CIN2, hits give low values
  normalized growth: 0.992
S. cerevisiae deletion strains, locus YPL256C, strain CLN2, hits give low values
  normalized growth: 0.982
S. cerevisiae deletion strains, locus YPR119W, strain clb2, hits give low values
  normalized growth: 0.988
S. cerevisiae deletion strains, locus YPR141C, strain kar3, hits give low values
  normalized growth: 0.991
S. cerevisiae deletion strains, locus YPR163C, strain tif3, hits give low values
  normalized growth: 0.988
S. cerevisiae deletion strains, locus YPR167C, strain met16, hits give low values
  normalized growth: 0.976
S. cerevisiae deletion strains, strain wtn01, hits give low values
  normalized growth: 0.974
S. cerevisiae strains, strain wild type, hits give low values
  normalized growth: 0.986

From PubChem BioAssay AID1159580 (chemical genetic matrix, 2015)
